Hits are enriched below; roughly 10% of the tested compounds scored in any of these assays.
BAZ2B inh: qHTS Assay for Inhibitors of BAZ2B | Bromodomain adjacent to zinc finger domain protein 2B (Homo sapiens), Q9UIF8 | AlphaScreen BAZ2B-H3K14Ac peptide displacement | Potency, µM (series often up to 114 µM), without a hit: at the top dose activity change, negative = inhibition, usual class: inhibitors | 360,000 tested, 4.4% active; also: potency is read from the fitted curve at half-maximal effect; % is scaled to controls: 0 for no effect and ±100 for the full control effect; nearly all actives have a fitted effect of over 60% in size
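BAZ2B (50 nM) with biotin-H3(5-23)K14Ac peptide (50 nM) in PBS pH 7.4, 0.01% Tween-20, preformed 30 min, then compound 30 min at room temperature; top concentration 110uM. AlphaScreen streptavidin donor/nickel chelate acceptor beads (10 ug/mL final), 20 min dark, signal read.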
HP1b binding inh: HTS for Inhibitors of HP1-beta Chromodomain Interactions with Methylated Histone Tails. Potency, µM (titrated, usually from 114 µM), without a hit: at the highest dose activity change, negative = inhibition, usual class: inhibitors. AlphaScreen HP1-beta / biotin-H3K9me3 peptide binding. 390,000 tested, 0.56% active. Chromobox protein homolog 1 (Homo sapiens), P83916; also: potency is read from the fitted curve at half-maximal effect; nearly all actives have a fitted effect of over 70% in size
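AlphaScreen: HP1-beta (50 nM) preformed 30 min with biotin-H3(1-18)K9me3 peptide (50 nM) in PBS pH 7.4, 0.01% Tween-20. Compound added for 30 min at RT, then streptavidin donor/nickel chelate acceptor beads (10 ug/mL) for 30 min.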
G9a inh: qHTS Assay for Inhibitors of Histone Lysine Methyltransferase G9a | AID 504332, 2011 | Potency, µM (doses to about 102 µM), for the others: at the highest dose activity, negative = inhibition, actives largely listed as inhibitors | G9a H3K9 monomethylation, AlphaScreen, 2 h | 350,000 tested, 8.8% active; also: potency is read from the fitted curve at half-maximal effect; % is scaled to controls: 0 for no effect and ±100 for the full control effect; nearly all actives have a fitted effect of over 75% in size
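Quantitative HTS format: methyltransferase activity on a biotin-tagged H3K9 peptide is measured by AlphaScreen, using a rabbit anti-monomethyl-H3K9 antibody with streptavidin donor and anti-IgG acceptor beads. Final levels are 20 nM enzyme, 500 nM peptide, 20 uM SAM; 2 h RT.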
Six1-Eya2 blk: qHTS Assay for Inhibitors of the Six1/Eya2 Interaction | AlphaScreen GST-Six1/His-Eya2 binding, biochemical; hits give low values | activity change, % (concentration not given with the values) | 360,000 tested, 0.56% active; in the data active = activity change below about -65%; inconclusive = mostly about -30% to -63%; also: % is scaled to controls: 0 for no effect and ±100 for the full control effect
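Compounds are tested against tagged Six1 and Eya2 proteins bridged by glutathione donor and nickel acceptor beads; after a one-hour incubation at 37 °C without light, AlphaScreen emission is recorded.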
CtBP-E1A inh: qHTS Assay for Inhibitors of the CtBP/E1A Interaction. AlphaScreen GST-E1A/His-CtBP binding, 1536-well; hits give low values. activity change, % (test concentration not listed). 340,000 tested, 0.49% active. AID 651724, 2012; in the data active = activity change below about -65%; inconclusive = mostly about -30% to -63%; also: % is scaled to controls: 0 for no effect and ±100 for the full control effect
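In 5 uL wells, 23 nL compound meets equimolar GST-E1A and His-CtBP (5X stock 125 nM each) for 2 h, 37 °C. Beads (5X, 50 ug/mL) then 1 h, 37 °C, dark.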
JMJD2A Tudor inh: qHTS Assay for Inhibitors of JMJD2A-Tudor Domain. AID 504339, 2011. AlphaScreen JMJD2A-Tudor / H3K4me3 peptide binding. 390,000 tested, 4.4% active. Potency, µM (doses to about 114 µM), for inactives: at the top dose activity change, negative = inhibition, most hits filed as inhibitors; also: potency is read from the fitted curve at half-maximal effect; % is scaled to controls: 0 for no effect and ±100 for the full control effect; nearly all actives have a fitted effect of over 50% in size
Starred values were filed as active, the others as inactive; u = inconclusive; x = no result given; [ ] = another dose, or the depositor's remark. Unless noted, calls follow the shape of the dose curve; as a rule, active = well fitted inhibition curve with a large enough effect; inconclusive = small, poorly fitted or top-dose-only effect; inactive = no such curve, though single readings can be large or run the other way.

SMILES	BAZ2B inh	HP1b binding inh	G9a inh	Six1-Eya2 blk	CtBP-E1A inh	JMJD2A Tudor inh
CCCCCC(=O)NC(=S)Nc1cccc(C(C)=O)c1	9%	34%	3%[59 µM]	4	1	2%
COc1ccc2nc(C)cc(NCc3ccc(F)cc3)c2c1	-3%	20%[57 µM]	u	-12	-8	-11%
COC(=O)[C@H](NC(=O)c1cc(-c2ccccc2)sc1N)C(C)C	x	x	x	-22	-20	x
COc1ccccc1CN1CCC2(CC1)CCN(C(=O)c1csnn1)CC2	x	x	6%[12.7 µM]	x	x	x
COCCCNCCCCOc1ccc(OCc2ccccc2)cc1	45µM*	u	x	-2	x	20µM*
CN(CC(=O)Nc1ccc(N2CCOCC2)cc1)CC(=O)Nc1ccc(N2CCOCC2)cc1	-12%	27%	u	17	x	-29%
O=C(Nc1ccc([N+](=O)[O-])cc1)c1ccccc1F	-28%	51%	-4%	0	16	2%
CCN(C(=O)C(C)OC(=O)C1C(C(=O)OC)=C(C)NC(C)=C1C(=O)OC)c1ccccc1 (stereo unspecified)	0%	31%	3%	3	-4	-7%
COCC(=O)Nc1ncc(S(=O)(=O)c2ccc([N+](=O)[O-])cc2)s1	x	7%	35µM*	6	-3	u
COc1ccc2[nH]c3c4c(ccc3c2c1)C(=O)C=CC4=O	40µM*	u	x	-17	-12	u
CCSc1nnc(NC(=O)C(CC)(C(F)(F)F)C(F)(F)F)s1	u	43%	50µM*	-1	2	-30%
Cc1cc(-n2c(C)cc(C(=O)CSc3nncn3C)c2C)no1	x	8%	x	-2	-2	-28%
CCOC(=O)/C(=N\Nc1ccc(OC)cc1)c1csc(Nc2ccccc2)n1	u	-20%	-14%[12.7 µM]	-22	8	40µM*
Nc1ccc(C(=O)Nc2ccc(Nc3ccncc3)cc2)c([N+](=O)[O-])c1	x	x	x	2	-7	x
FC(F)(F)c1cc(-c2cccc(Br)c2)nc2ncnn12	20%	61%	26%[59 µM]	x	x	-17%
N#Cc1nc(COc2ccccc2)oc1N1CCCCC1	u	u	u	-21	u	u
O=C(c1ccco1)N1CCN(S(=O)(=O)c2ccc(Oc3ccccc3)cc2)CC1	-30%	-4%	35µM*	-13	2	-34%
COCCn1c(C)cc(C(=O)COC(=O)c2cc3c(s2)CCC3)c1C	40µM*	u	45µM*	-23	-16	35µM*
CSc1nnc(C)c(/C=C/Nc2ccc(Cl)cc2)n1	-6%	68%	80%[59 µM]	-71*	u	-18%
COc1ccc(S(=O)(=O)Nc2ccccc2-c2nc3ccccc3[nH]c2=O)cc1	-5%	29%	-16%	26	30	-17%
CC(NC(=O)/C(C#N)=C/c1ccc([N+](=O)[O-])o1)c1ccccc1 (stereo unspecified)	u	-16%	45µM*	-26	-20	u
Cc1ccc(CNC(=O)C2CCN(C(=O)c3ccc(-n4ccc5ccccc54)s3)CC2)cc1	3%	41%	7%[59 µM]	x	x	1%
OCCN1CCN(c2ncnc3c2ncn3[C@H]2CN(Cc3cccc(C(F)(F)F)c3)C[C@@H](CO)O2)CC1	x	x	x	3	7	x
O=C(Nc1ccncc1)c1ccc(Cl)cc1	-1%	29%	-4%	11	9	-8%
CCOc1cc(-c2sc(Nc3ccccc3)n[n+]2C)ccc1OC	u	52%	45µM*	0	2	-11%
SMILES	BAZ2B inh	HP1b binding inh	G9a inh	Six1-Eya2 blk	CtBP-E1A inh	JMJD2A Tudor inh
COc1ccc2sc(N(CCCN(C)C)C(=O)c3ccc(S(=O)(=O)N4CCCC4)cc3)nc2c1	-15%	11%	u	5	-13	-23%
COc1ccc(C(C)=O)c(OC(=O)c2ccco2)c1	u	33%	45µM*	0	-3	4%
Cn1c(=O)c2cn(-c3ccc4c(c3)OCCO4)cc2n(C)c1=O	u	25%	u	-3	6	4%
Cn1cccc1/C=C1\SC(=S)N(NC(=O)c2ccccc2O)C1=O	32µM*	u	5µM*	u	u	u
Cn1cccc1/C=N/N1CCN(Cc2cccc3ccccc23)CC1	22µM*	u	25µM*	u	-26	32µM*
Cc1ccc(NCCC(=O)c2cccc([N+](=O)[O-])c2)c(C)c1	28µM*	u	u	u	u	32µM*
CN1CCN(CC(=O)c2ccccc2F)CC1	22µM*	u	4.5µM*	6	6	6.3µM*
COc1ccc(C(=O)OCC(=O)c2cc(OC)ccc2OC)c(OC)c1	11%	43%	4%	-3	4	-1%
C#CCOCCOCCOCCNc1nc(N2CCN(C(=O)C([C@@H](C)O)n3cc([C@@H](N)CCCCN)nn3)CC2)nc(N2CCN(C(=O)[C@H](CCC(=O)O)n3cc([C@@H](N)[C@H](C)CC)nn3)CC2)n1 (stereo partly specified)	x	18%	x	-12	-15	89µM*
CC(Oc1cccc(Br)c1)C(=O)NNC(=O)c1ccccn1 (stereo unspecified)	x	34%	x	u	u	-15%
O=C(NCCc1ccccc1)c1cnc2sc(N3CCCCC3)nn2c1=O	-5%	36%	-7%[59 µM]	x	x	-9%
Cc1cc(C)c(S(=O)(=O)c2ccccc2)c(OC(=O)c2ccc(Cl)cc2Cl)n1	56µM*	103%	19%	1	9	-22%
COC(=O)c1nn(-c2ccc(C)cc2)c2nnc(Cc3ccccc3)c(=O)n12	0%	41%	18µM*	4	6	0%
CCN(CC(=O)Nc1ccc(NC(C)=O)cc1)C(=O)c1cccc(-n2cccc2)c1	50µM*	u	50µM*	-22	-6	-32%
O=[N+]([O-])c1cc(C(F)(F)F)cc([N+](=O)[O-])c1NCc1cccnc1	-28%	-19%	50µM*	-1	-2	-33%
O=C(O)C1CCCCC1C(=O)Nc1ccc(S(=O)(=O)N2CCOCC2)cc1 (stereo unspecified)	x	-16%[57 µM]	x	9	-20	56µM*
Nc1ncnc2c1ncn2[C@@H]1O[C@H](C(=O)N[C@@H](CO)Cc2ccccc2)[C@@H](O)[C@H]1O	x	x	x	1	9	x
CCCCC(=O)Nc1ccc(C(=O)NNC(=O)c2ccc(C)c(Br)c2)cc1	-35%	-10%	u	4	-2	56µM*
